65 compounds from the antibiotic and cytotoxicity screens of Wong et al. (2023) can be followed below.

The structures appear in SMILES notation. About 3,300 (8.5%) of roughly 39,000 compounds were called active. The full list was thinned out, with actives kept by preference.

The test system of the assay is HepG2. Briefly: cytotoxicity call (relative viability < 0.9). The note with it: 10 µM.
As to `C[C@H](CO)N1C[C@H](C)[C@@H](CN(C)Cc2ccc(-c3ccccc3)cc2)Oc2c(NC(=O)c3ccc(-c4nccs4)cc3)cccc2C1=O`, the cytotoxicity call is “inactive”.
As for `C[C@H](CO)N1C[C@H](C)[C@@H](CN(C)Cc2ccc(F)cc2)Oc2cc(C#CC3CC3)ccc2S1(=O)=O`, the entry is “inactive”; as for `C[C@@H]1CN([C@H](C)CO)C(=O)Cc2cc(NC(=O)Nc3cccc4ccccc34)ccc2O[C@H]1CN(C)C(=O)NC1CCCCC1`, “inactive”.
Regarding `C[C@H]1CN([C@@H](C)CO)C(=O)c2cc(NC(=O)Nc3cccc4ccccc34)ccc2O[C@H]1CN(C)C(=O)Nc1ccc(F)cc1`, the cytotoxicity call was “inactive”.
Next, `COc1ccc(NC(=O)N(C)C[C@@H]2Oc3ncc(Br)cc3C(=O)N([C@H](C)CO)C[C@@H]2C)cc1`: “inactive”; `CC(=O)N1CCN(c2ccc(OCC3COC(Cn4ccnc4)(c4ccc(Cl)cc4Cl)O3)cc2)CC1` (stereo not given): “inactive”; `Cc1ccc(S(=O)(=O)Nc2ccc3c(c2)C(=O)N([C@@H](C)CO)C[C@@H](C)[C@@H](CN(C)Cc2ccc4c(c2)OCO4)OCCCC[C@H](C)O3)cc1`: “inactive”.
As for `CC(C)NC(=O)N(C)C[C@@H]1Oc2ccc(NS(=O)(=O)c3cn(C)cn3)cc2C(=O)N([C@@H](C)CO)C[C@H]1C`, the entry is “inactive”; as for `C[C@H]1CCCCO[C@H](CN(C)S(=O)(=O)c2cccs2)[C@@H](C)CN([C@@H](C)CO)C(=O)c2cc(NC(=O)Nc3ccc(F)cc3)ccc2O1`, “inactive”.
Next, `C[C@H]1CCCCO[C@@H](CN(C)C(=O)C2CCCCC2)[C@@H](C)CN([C@@H](C)CO)C(=O)c2cc(NC(=O)Nc3ccccc3)ccc2O1`: “inactive”; `C[C@H](CO)N1C[C@H](C)[C@@H](CN(C)C(=O)Nc2ccc(F)cc2)Oc2ccc(NC(=O)Nc3ccc(C(F)(F)F)cc3)cc2CC1=O`: “active”.
With `C[C@@H]1CCCCO[C@H](CN(C)C(=O)Nc2cccc3ccccc23)[C@H](C)CN([C@H](C)CO)C(=O)c2cc(NS(=O)(=O)c3ccc(F)cc3)ccc2O1`, the cytotoxicity call was “active”.
As for `Cc1ccc(S(=O)(=O)N2C[C@@H](O)COC[C@@H]3O[C@H](CC(=O)NCCCN(C)C)CC[C@H]32)cc1`, the entry is “inactive”; as for `Cc1ccc(C)c(S(=O)(=O)N2[C@@H]3CC[C@@H](C3)[C@H]2c2nc3cccc(OCc4ccc(F)cc4)c3[nH]2)c1`, “inactive”; as for `C[C@@H]1CCCCO[C@H](CN(C)Cc2ccc(C(F)(F)F)cc2)[C@H](C)CN([C@H](C)CO)C(=O)c2cc(NC(=O)c3ccncc3)ccc2O1`, “inactive”.
`C[C@@H]1CCCCO[C@@H](CN(C)C(=O)NC2CCCCC2)[C@H](C)CN([C@@H](C)CO)C(=O)c2cc(NC(=O)Nc3ccc(C(F)(F)F)cc3)ccc2O1`: the cytotoxicity call is “inactive”.
Next, `COc1cc2c(NC3CCN(C(C)C)CC3)nc(N3CCC(F)(F)CC3)nc2cc1OCCCN1CCCC1`: “active”; `CC(C)NC(=O)N(C)C[C@H]1Oc2ccc(NC(=O)CCC(F)(F)F)cc2C(=O)N([C@@H](C)CO)C[C@H]1C`: “inactive”; `O=C(CCN1CCNCC1)N1CCCCC1`: “inactive”.
Next, `CSc1cc(-c2ccc(Cl)cc2)nc(-c2cccs2)c1`: “inactive”; `CS(=O)(=O)Nc1ccc2c(c1)[C@H]1C[C@@H](CC(=O)NCC3CC3)O[C@H](CO)[C@H]1O2`: “inactive”.
As for `COCCN1C(=O)C2=C(C1=O)[C@H]1N(C)c3ccccc3[C@@]13C[C@@H](CO)N(C(C)=O)C3=N2`, the entry is “inactive”.
For the compound `C[C@@H]1CCCCO[C@H](CN(C)C(=O)Nc2ccc(F)cc2)[C@@H](C)CN([C@@H](C)CO)C(=O)c2cc(NC(=O)Cc3ccccc3)ccc2O1`, the cytotoxicity call is “inactive”.
Next, `CC(C)NC(=O)N[C@@H]1C=C[C@@H](CC(=O)O)O[C@H]1CO`: “inactive”.
Next, `CCCC[C@@H](C)/C=C(C)/C=C(\C)C(=O)NC1=C[C@@](O)(/C=C/C=C/C=C/C(=O)NC2C(=O)CCC2=O)[C@@H]2O[C@@H]2C1=O`: “active”.
Next, `CC(C)C#Cc1cnc2c(c1)C(=O)N([C@H](C)CO)C[C@H](C)[C@@H](CN(C)C(=O)c1ccc3c(c1)OCO3)O2`: “inactive”; `Cc1nsc(-c2ccccc2)n1`: “inactive”; `COc1cc(OC)cc(C(=O)N(Cc2ccco2)Cc2cc3ccc(SC)cc3nc2-c2cccc(OC)c2)c1`: “inactive”.
As to `CN1CCN(C(=O)[C@H]2[C@H](CO)[C@H]3Cn4c(cccc4=O)[C@@H]2N3S(=O)(=O)c2ccccc2F)CC1`, the cytotoxicity call is “inactive”.
As for `C[C@@H]1CN([C@@H](C)CO)C(=O)c2cccc(NC(=O)C3CCCCC3)c2O[C@@H]1CN(C)Cc1ccc(C(=O)Nc2ccccc2N)cc1`, the entry is “active”; as for `CCCCCCCCCCCC(=O)OCN1C(=O)CCc2ccc(OCCCCN3CCN(c4cccc(Cl)c4Cl)CC3)cc21`, “inactive”.
Next, `C[C@@H]1CCCCO[C@H](CN(C)C(=O)Nc2cccc3ccccc23)[C@@H](C)CN([C@@H](C)CO)C(=O)c2cc(NC(=O)c3ccncc3)ccc2O1`: “active”; `O=C(C[C@@H]1CC=CCC[C@H](Cc2ccc(F)cc2)C(=O)OC[C@H](Cc2c[nH]c3ccccc23)NC1=O)N[C@@H](CO)Cc1ccccc1`: “inactive”.
As for `C[C@@H]1CCCCO[C@H](CN(C)Cc2ccc(C(F)(F)F)cc2)[C@H](C)CN([C@@H](C)CO)C(=O)c2cc(NS(=O)(=O)c3ccccc3)ccc2O1`, the cytotoxicity call was “active”.
As for `C[C@H](CO)N1C[C@H](C)[C@H](CN(C)Cc2ccc(Oc3ccccc3)cc2)Oc2ccc(NC(=O)C3CCCCC3)cc2CC1=O`, the entry is “active”.
As for `O=C(CN1CCOCC1)NCC[C@H]1CC[C@H](NC(=O)Nc2ccccc2)[C@@H](CO)O1`, the entry is “inactive”; as for `C=CCN([C@@H](Cc1ccccc1)[C@@H](O)c1cn(CCCNC(=O)C(=O)NC)nn1)S(=O)(=O)c1ccccc1[N+](=O)[O-]`, “inactive”.
As for `C#C[C@@]1(O)[C@@H](CO)O[C@@H](n2ccc(N)nc2=O)[C@@H]1O`, the entry is “active”; as for `C[C@H](CO)N1C[C@H](C)[C@@H](CN(C)S(=O)(=O)c2ccc(F)cc2)Oc2ccc(NS(=O)(=O)c3cn(C)cn3)cc2C1=O`, “inactive”.
`C[C@@H]1CN([C@H](C)CO)C(=O)c2cc(NC(=O)C3CCCCC3)ccc2O[C@@H]1CN(C)Cc1ccc(-c2ccccc2)cc1`: the cytotoxicity call is “active”.
Next, `CC(C)NC(=O)N(C)C[C@@H]1Oc2cc(C#Cc3ccc(F)cc3)ccc2S(=O)(=O)N([C@@H](C)CO)C[C@@H]1C`: “inactive”.
As to `C[C@H](CO)N1C[C@H](C)[C@@H](CN(C)Cc2ccccc2)Oc2c(NC(=O)CCCCCC(=O)Nc3ccccc3N)cccc2C1=O`, the cytotoxicity call was “inactive”.
`CO[C@@H]1CN(C)C(=O)c2cc(NC(=O)c3cc(C)on3)ccc2OC[C@@H](C)N(C(=O)C2CCC2)C[C@H]1C`: the cytotoxicity call is “inactive”.
Turning to `C[C@@H]1CCCCO[C@@H](CN(C)C(=O)Nc2cccc3ccccc23)[C@@H](C)CN([C@H](C)CO)C(=O)c2cc(NC(=O)c3ccncc3)ccc2O1`, the cytotoxicity call was “inactive”.
As for `CNC[C@H]1Oc2ccc(NC(=O)Cn3cnnn3)cc2CC(=O)N([C@@H](C)CO)C[C@H]1C`, the cytotoxicity call was “inactive”.
As for `C[C@@H]1CCCCO[C@H](CN(C)CC2CC2)[C@@H](C)CN([C@H](C)CO)C(=O)c2cc(NC(=O)Nc3ccc(F)cc3)ccc2O1`, the entry is “inactive”; as for `COc1cccc(S(=O)(=O)Nc2ccc3c(c2)[C@@H]2C[C@@H](CC(=O)NCc4ccccc4F)O[C@@H](CO)[C@@H]2O3)c1`, “active”.
As for `C[C@H](CO)N1C[C@H](C)[C@H](CN(C)CC2CCCCC2)OCCCC[C@H](C)Oc2ccc(NC(=O)Nc3ccc(C(F)(F)F)cc3)cc2C1=O`, the entry is “active”; as for `CC(=O)N1CC(=O)N(c2cnn(C)c2)C[C@]12CCN(C(=O)c1cnc(C)cn1)C2`, “inactive”; as for `C[C@@H]1CN([C@H](C)CO)C(=O)c2cc(NC(=O)CCC(F)(F)F)ccc2O[C@H]1CN(C)Cc1ccc(Oc2ccccc2)cc1`, “inactive”.
As for `Cc1ccc(S(=O)(=O)N(C)C[C@H]2OCCCC[C@H](C)Oc3ccc(NC(=O)C4CCCCC4)cc3C(=O)N([C@H](C)CO)C[C@H]2C)cc1`, the entry is “inactive”.
Take `COc1ccc(CN(C)C[C@@H]2OCCCC[C@@H](C)Oc3ccc(NC(=O)NC4CCCCC4)cc3C(=O)N([C@H](C)CO)C[C@H]2C)cc1`: the cytotoxicity call was “inactive”.
As for `CCCC[C@@H](C#N)c1ccccn1`, the entry is “inactive”; as for `CCS(=O)(=O)Nc1ccc2c(c1)C(=O)N(C)[C@@H]1CC[C@@H](CC(=O)NCCOC)O[C@@H]1CO2`, “inactive”; as for `COc1ccc2c3c([nH]c2c1)[C@H](CO)N(C[C@]13CN(CC2CCCCC2)C1)S(=O)(=O)c1cn(cn1)C`, “inactive”.
Consider `COCC(=O)N1C[C@@H](C)[C@H](OC)CN(C)C(=O)c2cc(NC(=O)c3ccc(F)cc3)ccc2OC[C@H]1C`, for which the cytotoxicity call is “inactive”.
As for `Cc1noc(C)c1NC(=O)N(C)C[C@H]1Oc2ccc(NC(=O)Nc3ccc(C(F)(F)F)cc3)cc2CC(=O)N([C@H](C)CO)C[C@@H]1C`, the entry is “inactive”; as for `Cc1ccc(S(=O)(=O)N(C)C[C@@H]2Oc3ccc(NC(=O)Nc4ccc(C(F)(F)F)cc4)cc3CC(=O)N([C@H](C)CO)C[C@@H]2C)cc1`, “active”.
Next, `CC(C)NC(=O)Nc1ccc2c(c1)CC(=O)N([C@H](C)CO)C[C@@H](C)[C@H](CN(C)Cc1ccc(Oc3ccccc3)cc1)O2`: “inactive”.
As for `COCC(=O)Nc1ccc2c(c1)C(=O)N(C)[C@@H]1CC[C@H](CC(=O)NCc3ccccc3Cl)O[C@@H]1CO2`, the entry is “inactive”; as for `O=C(C[C@@H]1CC[C@@H]2[C@H](COC[C@@H](O)CN2C(=O)Nc2ccc(Cl)c(Cl)c2)O1)NCc1ccc(Cl)c(Cl)c1`, “inactive”; as for `C[C@H](CO)N1C[C@H](C)[C@@H](CN(C)Cc2ccc(C(=O)Nc3ccccc3N)cc2)Oc2ccc(NC(=O)Nc3ccc4c(c3)OCO4)cc2CC1=O`, “inactive”.
Take `Cc1ccc(S(=O)(=O)Nc2ccc3c(c2)C(=O)N([C@@H](C)CO)C[C@@H](C)[C@@H](CN(C)C(=O)Nc2ccc(C(F)(F)F)cc2)OCCCC[C@H](C)O3)cc1`: the cytotoxicity call is “inactive”.
As for `C[C@H](CO)N1C[C@H](C)[C@@H](CN(C)CC2CCCCC2)Oc2ccc(NC(=O)Nc3ccccc3)cc2C1=O`, the entry is “inactive”; as for `O=C(CCCCCCC(=O)Nc1ccc([C@H]2O[C@@H](CSc3nc4ccccc4o3)C[C@H](c3ccccc3)O2)cc1)NO`, “active”.
